In PubChem BioAssay:
Unmarked numbers belong to inactive results.

Assay: growth modulation of vineyard yeast isolate – strain RM11-1a, OD600, basal, 24 h, primary screen (AID 1177);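 also: cultures grown under basal conditions with no added stressor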
Conditions: S. cerevisiae RM11-1a growth, OD600, 24 h; higher = more signal, called active from +8 up or from −8 down
Also: test concentration not given here.

SMILES	z-score
CCOC(=O)C1=C[C@@H](c2ccccc2)N(S(=O)(=O)c2ccc(C)cc2)[C@H]1c1ccccc1	0.398
C=CC[C@H](OC(=O)Nc1ccc(SC)cc1)c1ccc(OCCO)cc1	1.07
O=C(O)[C@H]1C[C@H]2C(=O)N[C@@H](Cc3ccccc3)C(=O)N2[C@H]1c1cccc(OCCO)c1	-0.655
CN(C)C(=O)[C@]1(CCS(=O)(=O)c2ccccc2)N=C(c2ccc(OCCCO)cc2)O[C@@H]1c1ccccc1	-0.315
CCOC(=O)C1=C[C@@H](C(C)(C)C)N(S(=O)(=O)c2ccc(C)cc2)[C@H]1c1ccc(C)cc1	0.526

Assay: growth of efflux-deficient E. coli DRC39 – strain DRC39, OD650, 24 h, E. coli filamentation inducers, primary screen (AID 1178);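 also: growth measured as culture turbidity by optical density at 650 nm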
Conditions: E. coli DRC39 acrAB, higher = more signal, called active from +8 up or from −8 down

SMILES	z-score
[N-]=[N+]=Nc1ccccc1C[C@]1(C(=O)NCc2ccccc2)COC(c2ccc(OCCCO)cc2)=N1	0.728
C=CCNC(=O)[C@H]1[C@@H]2C(=O)O[C@@H](c3ccccc3)[C@@H](c3ccccc3)N2[C@@H](c2ccc(OCCO)cc2)[C@]12C(=O)Nc1ccc(C#CCNC(N)=O)cc12	-0.575
CCOC(=O)C[C@H]1[C@H](OC(=O)c2ccccc2-c2ccccc2)[C@@H](NC(=O)c2ccc3ccccc3n2)c2cc(OCCCO)ccc2N1C(=O)c1ccccc1	-0.745
C[C@@H]1ON(c2ccc(I)cc2)[C@H](c2ccc(OC(=O)OC(C)(C)C)cc2)[C@H]1C(=O)N1C(=O)OC[C@H]1Cc1ccccc1	1.81
CN1C(=O)[C@@H]2[C@@H](CC(COc3ccccc3)=C([C@H](O)CCc3ccccc3)[C@@H]2CO)C1=O	2.19
NC(=O)N1C(=O)C2C(C1=O)C1C=C(CCCO)C2C(C2CC2)N1Cc1cccc(OC(F)(F)F)c1 (stereo unspecified)	-0.149
O=C(N1CCOCC1)[C@@]1(CCS(=O)(=O)c2ccccc2)N=C(c2ccc(OCCCO)cc2)O[C@H]1c1ccccc1	0.0835
C=C(COC)C(=O)CC[C@H](OC(C)=O)c1ccc(OCCO)cc1	-0.238
COc1ccc(C(O)C2C=CC3C(=O)N(c4ccccc4)C(=O)C3N2Nc2ccccc2)cc1 (stereo unspecified)	-0.519
O=C1C2C=CC(C(O)C=Cc3ccc([N+](=O)[O-])cc3)N(Nc3ccccc3)C2C(=O)N1c1ccccc1 (stereo unspecified)	-0.125
CCN(CC)c1ccc(N2CC=CC34O[C@@H]5C=CCCOC(=O)C5[C@H]3C(=O)N(CCO)[C@@H]4C2=O)cc1 (stereo partly specified)	0.449
CN1C=C(C(=O)OCCS(C)(=O)=O)C(C(=O)OCCS(C)(=O)=O)=CC(c2ccc(CO)cc2)=CC1c1cccs1 (stereo unspecified)	0.0198
C=C(C)C1CCC(C(O)C2C=CC3C(=O)N(C)C(=O)C3N2Nc2cc(OC)c(OC)c(OC)c2)CC1 (stereo unspecified)	-0.274
O=C1NC(=O)C2C1C=CC(C(O)c1ccccn1)N2Nc1ccc(Cl)cc1Cl (stereo unspecified)	-0.587
CCCCC=C[C@@H](NC(=O)c1ccccc1)c1ccccc1	-1.44
C=C(C(=O)CC[C@H](OC(=O)c1ccccc1-c1ccccc1C(=O)O)c1ccccc1OCCO)C(C)C	0.88
COCCOC(=O)N1C(=O)[C@@]2(c3cc(C#CCC(C(=O)OC)C(=O)OC)ccc31)[C@H](c1ccc(O)cc1)N1[C@H](c3ccccc3)[C@H](c3ccccc3)OC(=O)[C@H]1[C@@H]2C(=O)NC[C@H](O)c1ccccc1	0.416
[N-]=[N+]=NCc1ccccc1[C@@H]1OC(c2ccc(OCCCO)cc2)=N[C@]1(Cc1ccccc1N=[N+]=[N-])C(=O)NCCN1CCOCC1	0.191

SMILES	z-score
CN1C(=O)C2C=CC(C(O)c3ccc(I)cc3)N(Nc3ccccc3)C2C1=O (stereo unspecified)	-1.28
[N-]=[N+]=NCc1ccccc1[C@@H]1OC(c2ccc(OCCCO)cc2)=N[C@]1(Cc1ccccc1)C(=O)NCCN1CCOCC1	2.23
CC1(C)C(=O)C(c2ccccc2)=C2CN3C(=O)N(CCc4ccccc4)C(=O)C3(Cc3ccc(C(F)(F)F)cc3)C=C21 (stereo unspecified)	-1.01
O=C1N(CCS(=O)(=O)c2ccccc2)Cc2ccccc2[C@@H]2OC(c3ccc(OCCCO)cc3)=N[C@]12CCS(=O)(=O)c1ccccc1	0.958
CCOC(=O)C[C@H]1[C@H](OC(=O)c2cc3ccccc3oc2=O)[C@@H](NC(=O)c2ccc3ccccc3c2)c2cc(OCCCO)ccc2N1C(=O)Cc1ccc(OC)cc1	0.406
CC(C)OC(=O)CC(=O)CC(O)c1ccc([N+](=O)[O-])cc1 (stereo unspecified)	-0.346
CO[C@H]1O[C@H](CO)[C@@H](OC(=O)CCc2ccccc2)[C@H](OC(=O)c2cc3ccccc3[nH]2)[C@H]1OC(=O)c1cc2ccccc2[nH]1	0.367
C=CCNC(=O)[C@@H]1[C@H]2C(=O)O[C@H](c3ccccc3)[C@H](c3ccccc3)N2[C@H](c2ccc(OCCO)cc2)[C@@]12C(=O)N(C(=O)OCCOC)c1ccc(C#CCCO)cc12	0.756
COCCOC(=O)N1C(=O)[C@@]2(c3cc(C#CCCO)ccc31)[C@H](C(=O)N1CCCCCCC1)[C@H]1C(=O)O[C@H](c3ccccc3)[C@H](c3ccccc3)N1[C@@H]2c1ccccc1OCCO	-0.759
COC(=O)[C@@]1(Cc2ccc(F)cc2)[C@H]2c3cc(C(=O)N4CCCC4)n(C)c3C[C@H]2CN1C(=O)c1ccccc1	-0.359
COC(=O)[C@@]1(Cc2ccc(F)cc2)[C@H]2c3cc(C(=O)N(C)C)n(Cc4ccc(O)c(OC)c4)c3C[C@H]2CN1C(=O)c1ccccc1	0.373
C=CCC(OC(C)=O)[C@@H]1[C@@H](N(Cc2ccc(-c3cccc(C(F)(F)F)c3)o2)C(=O)c2ccc(C)cc2)c2cc(OCCCO)ccc2N1C(=O)Cc1ccc(OC)cc1 (stereo partly specified)	0.145
CN(C)CCCCNC(=O)[C@H]1C[C@H]2C(=O)N[C@@H](CCCC[N+](C)(C)C)C(=O)N2[C@H]1c1ccc(O)cc1	0.494
CCOC(=O)C1=C[C@@H](c2ccccc2)N(S(=O)(=O)c2ccc(C)cc2)[C@H]1c1ccccc1	-0.86
C=CC[C@H](OC(=O)Nc1ccc(SC)cc1)c1ccc(OCCO)cc1	-0.0217
O=C(O)[C@H]1C[C@H]2C(=O)N[C@@H](Cc3ccccc3)C(=O)N2[C@H]1c1cccc(OCCO)c1	-0.688
CN(C)C(=O)[C@]1(CCS(=O)(=O)c2ccccc2)N=C(c2ccc(OCCCO)cc2)O[C@@H]1c1ccccc1	0.582
CCOC(=O)C1=C[C@@H](C(C)(C)C)N(S(=O)(=O)c2ccc(C)cc2)[C@H]1c1ccc(C)cc1	-0.617
